Assay outcomes from PubChem.
An excerpt weighted towards active compounds, which were near 16% of everything screened.
TDP1 block = qHTS Assay for Inhibitors of Tyrosyl-DNA Phosphodiesterase (TDP1) | Tyrosyl-DNA phosphodiesterase 1 (Homo sapiens), Q9NUW8 | recombinant TDP1, AlphaScreen DNA substrate cleavage | Potency, µM (highest dose often 130 µM), inactives show top-dose activity change, negative = inhibition, actives largely listed as inhibitors | 350,000 tested, 0.28% active; also: potency is read from the fitted curve at half-maximal effect; % is scaled to controls: 0 for no effect and ±100 for the full control effect; nearly all actives have a fitted effect of over 40% in size
Target sequence (Q9NUW8 whole entry, looked up): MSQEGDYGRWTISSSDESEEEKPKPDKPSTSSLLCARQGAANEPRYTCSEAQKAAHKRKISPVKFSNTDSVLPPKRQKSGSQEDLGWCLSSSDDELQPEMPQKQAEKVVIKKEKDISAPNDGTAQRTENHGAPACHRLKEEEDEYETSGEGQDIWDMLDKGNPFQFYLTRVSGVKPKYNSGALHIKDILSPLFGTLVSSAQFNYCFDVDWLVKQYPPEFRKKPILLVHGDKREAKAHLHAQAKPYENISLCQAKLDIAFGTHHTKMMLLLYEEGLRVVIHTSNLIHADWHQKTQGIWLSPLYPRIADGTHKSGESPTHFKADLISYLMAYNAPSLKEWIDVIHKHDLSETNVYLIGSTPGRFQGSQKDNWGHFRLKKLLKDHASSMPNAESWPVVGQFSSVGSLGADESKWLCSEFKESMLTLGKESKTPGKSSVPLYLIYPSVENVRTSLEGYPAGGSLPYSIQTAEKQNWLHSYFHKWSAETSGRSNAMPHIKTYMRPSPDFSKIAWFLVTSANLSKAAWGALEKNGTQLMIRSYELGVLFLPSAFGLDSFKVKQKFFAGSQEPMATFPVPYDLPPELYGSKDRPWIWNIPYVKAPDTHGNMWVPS
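AlphaScreen read-out: signal falls as enzyme removes the 3' tyrosine-FITC from a 5'-biotinylated DNA oligo (15 nM, 5 min, RT). Enzyme was E. coli-made recombinant Tdp1 at 1 nM, exposed to compound for 15 min beforehand; beads 10 ug/ml, 10 min.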
TDP1 cell noCPT = qHTS for Inhibitors of human tyrosyl-DNA phosphodiesterase 1 (TDP1): qHTS in cells in absence of CPT; 420,000 tested, 15% active; Potency, µM (series often up to 46.2 µM), for the others: at the top dose activity change, negative = growth inhibition, usual class: inhibitors; DT40 Tdp1-/- hTDP1 cells, no CPT, ATP luminescence, 48 h; also: potency is read from the fitted curve at half-maximal effect; % is scaled to controls: 0 for no effect and ±100 for the full control effect; nearly all actives have a fitted effect of over 55% in size
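Luminescent ATP content (CellTiter-Glo) served as the growth readout. Knockout chicken DT40 cells expressing human TDP1 were exposed to compounds without camptothecin for a minimum 48 hr at 37 °C.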
uPA surface inh = qHTS for Inhibitors of Cell Surface uPA Generation | cell surface uPA generation assay, qHTS | Potency, µM (top dose mostly 38.3 µM), for the others: top-dose activity change, negative = inhibition, usual class: inhibitors | 330,000 tested, 0.31% active | AID 540303, 2011; active = well fitted inhibition curve with a large enough effect; inconclusive = small, poorly fitted or top-dose-only effect; inactive = no such curve, though single readings can be large or run the other way; tested in mouse RAW 264.7 cells; also: potency is read from the fitted curve at half-maximal effect; % is scaled to controls: 0 for no effect and ±100 for the full control effect; nearly all actives have a fitted effect of over 55% in size
DT40 TDP1 CPT = qHTS for Inhibitors of human tyrosyl-DNA phosphodiesterase 1 (TDP1): qHTS in cells in presence of CPT | chicken DT40 Tdp1-/-;hTDP1 cells + 20 nM CPT, ATP luminescence, 48 h | Potency, µM (titrated, usually from 46.2 µM), for the others: at the top dose activity change, negative = growth inhibition, hits mostly inhibitors | 420,000 tested, 12% active; also: potency is read from the fitted curve at half-maximal effect; % is scaled to controls: 0 for no effect and ±100 for the full control effect; nearly all actives have a fitted effect of over 55% in size
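Chicken DT40 Tdp1-/- cells stably complemented with human TDP1 were seeded at 400 cells/well in medium containing 20 nM camptothecin, exposed to pin-transferred compounds, and grown at 37 °C for at least 48 hr. Viability was read as ATP luminescence.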
miR-21 reporter = qHTS Assay for Modulators of miRNAs and/orActivators of miR-21 | Potency, µM (titrated, usually from 38.3 µM), inactives show top-dose activity change, positive = activation, actives largely listed as activators | 340,000 tested, under 10 active | HeLa miR-21 FLuc reporter, luciferase, 48 h;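 also: % of control where 0% means no effect; miR-21 action dims this reporter so a rising signal means less miR-21 action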
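Luminescence from a firefly luciferase reporter carrying a miR-21 binding site downstream, stably expressed under a CMV promoter in HeLa cells that make miR-21 endogenously, reports miRNA modulation after 48 h compound exposure up to approximately 40uM final.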
Starred values were filed as active, the others as inactive; ? = inconclusive; / = no result given; [ ] = another dose, or the depositor's remark. Unless noted, calls follow the shape of the dose curve; as a rule, active = well fitted curve in the direction sought with a large enough effect; inconclusive = small, poorly fitted or top-dose-only effect, or another doubt; inactive = no such curve, though single readings can be large; an effect the other way counts as inactive or inconclusive.

SMILES	TDP1 block	TDP1 cell noCPT	uPA surface inh	DT40 TDP1 CPT	miR-21 reporter
CCN(CC)CCC(c1ccc2c(c1)OCO2)c1c(OC)cc(OC)c2ccc(=O)oc12 (configuration not stated)	/	18.4µM*	-11.7%	13µM*	-4.1%
COc1ccc(CCNC(=S)Nc2ccc(OC)cc2)cc1	7.7%	?	-28.0%	?	-4.4%
Brc1cccc(-c2nc3c4ccccc4ccn3c2Cc2ccsc2)c1	/	?	/	25.9µM*	/
CC(C)(C)c1ccc(C(=O)Nc2ccc(C(=O)NCc3cccnc3)cc2)cc1	0.8%	1.84µM*	2.6%	2.59µM*	?
C=Cc1cc(F)c(S(=O)(=O)N2CCN(S(=O)(=O)c3ccc4c(c3)OCCO4)CC2)cc1F	1.3%	/	/	/	/
O=S1(=O)N=C2CCCN2C(c2ccc(F)cc2)N1 (configuration not stated)	2.0%	-0.5%	-0.2%	-2.0%	1.6%
CC(C)c1ccc(C(O)c2nc3ccccc3n2C)cc1 (configuration not stated)	-0.1%	20.6µM*	-9.7%	20.6µM*	-0.1%
CC(C)NC(=O)C1(C)Cc2c(-c3ccc(N(C)C)cc3)ccnc2O1 (configuration not stated)	/	4.11µM*	/	4.11µM*	/
CCn1c2ccc(C)cc2c2nnc(SCCN3CCCCC3)nc21	/	16.4µM*	-10.9%	?	-2.2%
O=C(CC[C@H]1O[C@@H](n2ccc(=O)[nH]c2=O)[C@H](O)[C@@H]1O)N[C@H](Cc1ccccc1)C(=O)NCc1cccs1	/	20.7%	/	0.3%	/
O=C(NCc1cccc(F)c1)c1cccc(OC2CCN(C(=O)C3CC3)CC2)c1	1.5%	18.4µM*	-74.2%	?	20.0%
COc1ccc(CCNC(=O)C(=O)NCC2OCCN2S(=O)(=O)c2ccc(F)cc2)cc1 (configuration not stated)	/	?	-28.0%	?	1.7%
O=C(N/N=C/C(Cl)=C\c1ccccc1)c1cnccn1	3.6%	20.6µM*	-12.0%	18.4µM*	-29.9%
O=C(CNc1ccc(F)cc1)N/N=C/c1c(O)ccc2ccccc12	/	9.2µM*	?	10.3µM*	28.3%
N=c1oc2ccccc2cc1-c1nc(-c2ccccc2)cs1	-4.2%	23.1µM*	8.1%	?	-29.1%
O=C(N/N=C/c1ccc(OCc2ccccc2)cc1)c1ccncc1	-0.6%	-25.6%	2.5%	-25.6%	-45.1%
Cc1cccc(CS(=O)(=O)Cc2ccc(C(=O)NCCCN3CCCC3)o2)c1	3.3%	-10.0%	/	-8.7%	-6.3%
C[C@@]12CCC(OC(=O)c3ccccc3)CC1CCc1ccccc12 (some centres not stated)	/	9.5%	/	-121.9%	/
CCCN1C(=O)/C(=C/c2ccc(C)s2)NC1=S	0.0%	-7.0%	2.3%	25.9µM*	-17.9%
CCOC(=O)c1c(C)oc2nc(C)nc(N(C)Cc3ccccc3)c12	-2.1%	23.1µM*	/	18.4µM*	0.3%
CC(=O)NCCc1nc2ccccc2n1Cc1cc(C)ccc1C	1.9%	?	0.9%	?	0.8%
COCCCNC(=O)c1cccn2c(=O)c3cc4ccccc4cc3nc12	8.5%	7.31µM*	/	18.4µM*	-40.2%
COc1ccc(-n2c(O)c(/C=N/NS(=O)(=O)c3cc(C)ccc3C)c3ccccc3c2=O)cc1OC	9.1%	16.4µM*	-5.4%	20.6µM*	-10.6%
CS(=O)(=O)c1ccc(-c2nnc(NC(=O)c3ccc(S(=O)(=O)N4CCCC4)cc3)o2)cc1	/	5.8%	13.5%	0.4%	/
CCCCCCCCN1C(=O)[C@H](CC(=O)N2CCN(C(=O)OCC)CC2)C[C@@]2(C(=O)OC)CCCCC=C12	/	20.6µM*	/	?	/
SMILES	TDP1 block	TDP1 cell noCPT	uPA surface inh	DT40 TDP1 CPT	miR-21 reporter
Cc1ccc(Cl)cc1N1CCN(C(=O)c2noc(C(C)C)c2[N+](=O)[O-])CC1	5.5%	?	?	23.1µM*	8.3%
Cc1ccc(C(=O)N/N=C\c2ccccn2)cn1	2.4%	-15.5%	-11.8%	-2.6%	-4.2%
Cc1ccc(NC(=O)CSc2ccc(C(N)=O)cc2[N+](=O)[O-])cc1	1.8%	?	5.4%	?	-35.9%
Cc1csc(NC(=O)c2sccc2C)n1	/	?	-5.2%	?	-33.6%
O=C(Nc1ccccc1)N(Cc1cccc(Cl)c1)c1ccccn1	-0.5%	?	/	23.1µM*	15.4%
O=C(O)CCC(=O)Nc1ccc(Br)cc1C(=O)c1ccccc1Cl	/	1.8%	0.0%	-5.6%	-1.9%
O=C(Nc1nc2ccccc2s1)C1c2ccccc2Oc2ccccc21	5.4%	16.4µM*	-2.1%	5.8µM*	4.0%
Cc1nc(SCC(=O)Nc2c(C)n(C)n(-c3ccccc3)c2=O)c(C#N)c(C)c1C	1.3%	-22.5%	-19.1%	-18.6%	/
COc1ccc(F)cc1-c1cc(C(=O)NCc2ccc(C(F)(F)F)cc2)[nH]n1	/	16.4µM*	/	23.1µM*	/
CC(C)C(NC(=O)C1CC(=O)N(Cc2ccccc2)C1)c1nc2ccccc2[nH]1 (configuration not stated)	0.2%	-7.1%	3.3%	-18.0%	/
CCc1nc2c(OCC(=O)C(C)(C)C)cccn2c1N(C)C(=O)COc1ccccc1	/	-1.9%	/	-23.2%	/
C=C(C)Cn1c(=O)c2c(nc3n2CCCN3CCc2ccccc2)n(C)c1=O	4.0%	13µM*	-2.9%	?	1.2%
CCOc1ccc(N(CC(=O)Nc2ccccc2CC)S(=O)(=O)c2c(C)noc2C)cc1	7.0%	3.66µM*	/	4.61µM*	27.1%
Cc1ccc(Cn2c(CCNc3nc(-c4ccc(Cl)c([N+](=O)[O-])c4)cs3)nc3cc(C(=O)NCCCO)ccc32)cc1	/	13µM*	?	10.3µM*	/
COc1cccc(/C=N/NC(=O)c2ccoc2C)c1O	7.1%	0.731µM*	-1.5%	3.26µM*	4.4%
CNc1cc(C)nc(-n2nc(C)cc2C)n1	0.0%	5.17µM*	-4.3%	5.8µM*	1.8%
CCN1CCN(CCNC(=O)C2CCCN(Cc3nc(-c4cccc(Cl)c4)oc3C)C2)CC1 (configuration not stated)	3.9%	16.4µM*	-13.7%	20.6µM*	2.2%
CCOC(=O)Cc1c(C)nc2c(-c3ccccc3)c(-c3ccccc3)[nH]n2c1=O	6.4%	16.4µM*	/	?	-1.7%
CCCNc1ccc(C(=O)OCC)cc1[N+](=O)[O-]	4.9%	-22.9%	-0.4%	-9.5%	-67.1%
